Compound activity as filed in PubChem.
A selection: hits, their analogues and other compounds. The true share with any hit is near 13%.
HCV inh = qHTS Assay for Inhibitors of Hepatitis C Virus (HCV); Huh7.5.1 HCVcc-Cre infection, luciferase reporter, 44 h; 340,000 compounds, 3.4% hits; AID 651820, 2012; Potency, µM (top dose mostly 41.8 µM), for inactives: top-dose activity change, negative = inhibition, actives largely listed as inhibitors; active = well fitted inhibition curve with a large enough effect; inconclusive = small, poorly fitted or top-dose-only effect, or another doubt; inactive = no such curve, though single readings can be large or run the other way; also: potency is read from the fitted curve at half-maximal effect; % is scaled to controls: 0 for no effect and ±100 for the full control effect
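Compounds are dispensed onto cells plated 4 h earlier at 1,000 per well, with HCVcc-Cre virus (about 0.5 moi) added next. Following 44 h of culture, luminescent signal is measured for 15 sec after 15 min with substrate at room temperature.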
Cycloheximide cs = Cycloheximide Counterscreen for Small Molecule Inhibitors of Shiga Toxin. cell reporter, cycloheximide protein synthesis inhibition counterscreen. max response, %. 300,000 compounds, 12% hits. AID 2314, 2010; in the data active = max response mostly above about 13%, no sharp cut-off; inactive = mostly below about 14%; also: read at 38.3 µM for the half of the compounds with a filed dose; 0% is about no effect
Lassa entry inh = qHTS for Inhibitors of binding or entry into cells for Lassa Virus | 300,000 compounds, 1.2% hits | Potency, µM (top dose mostly 37.9 µM), for the others: at the top dose activity change, negative = inhibition, usual class: inhibitors | AID 540256, 2011 | Lassa virus pseudotype entry inhibition, cell reporter; calls by dose curve; tested in HEK293 cells; also: potency is read from the fitted curve at half-maximal effect; % is scaled to controls: 0 for no effect and ±100 for the full control effect; nearly all actives have a fitted effect of over 50% in size
FMDV inh = High Throughput Screening for Foot and Mouth Disease Virus Antivirals; FMDV antiviral cell-based qHTS; Potency, µM (series often up to 57.9 µM), without a hit: at the top dose activity change, negative = inhibition, actives largely listed as inhibitors; 410,000 compounds, 1.2% hits; calls by dose curve; tested in HEK293T cells; also: read-out not given here; potency is read from the fitted curve at half-maximal effect; % is scaled to controls: 0 for no effect and ±100 for the full control effect; nearly all actives have a fitted effect of over 45% in size
Shiga inhibitor = A qHTS for Small Molecule Inhibitors of Shiga Toxin; inhibition, % at 38.7 µM; Vero cells, Shiga toxin protein synthesis inhibition reporter; 290,000 compounds, 9.2% hits; in the data active = inhibition mostly above about 28%, no sharp cut-off; inactive = mostly below about 43%; also: 0% is about no effect
MARV entry inh = qHTS for inhibitors of binding or entry into cells for Marburg Virus | Marburg virus pseudotyped entry inhibition, cell reporter | Potency, µM (doses to about 37.8 µM), without a hit: top-dose activity change, negative = inhibition, most hits filed as inhibitors | 300,000 compounds, 1.8% hits | AID 540276, 2011; calls by dose curve; tested in HEK293 cells; also: potency is read from the fitted curve at half-maximal effect; % is scaled to controls: 0 for no effect and ±100 for the full control effect
An asterisk follows results filed as active; [ ] = remark or other dose.

COc1ccccc1C(O)c1ncc(-c2ccc(Cl)cc2)[nH]1 (stereo unspecified) was read as FMDV inh 11%.
`O=c1c2cc(Br)ccc2nc2n1CCCCC2` gave HCV inh 7%, Cycloheximide cs 29*, Lassa entry inh 8%, FMDV inh 55%, Shiga inhibitor 55 and MARV entry inh inconclusive.
Screening CCOC(=O)c1ccc(NC(=S)N2CCCC(C)C2)cc1 (stereo unspecified) returned HCV inh -2%, Cycloheximide cs 13*, Lassa entry inh -17%, FMDV inh 60%, Shiga inhibitor 62* and MARV entry inh 18%[46.1 µM].
Screening COc1ccc(C)cc1Nc1n[n+](-c2ccccc2)c(-c2ccc(SC)cc2)s1 returned HCV inh inconclusive, Cycloheximide cs 42*, FMDV inh 4% and Shiga inhibitor 52*.
For COc1ccc(-c2csc(NC(=S)NC(=O)c3ccc(S(=O)(=O)N(C)C)cc3)n2)cc1OC the results were HCV inh inconclusive, Cycloheximide cs 3, FMDV inh -7% and Shiga inhibitor 5.
`Cc1ccc(CCNC(=O)CCS(=O)(=O)Cc2ccc(C)cc2)cc1` gave HCV inh 7%, Cycloheximide cs 9, FMDV inh -8% and Shiga inhibitor 19.
Screening Fc1ccc(-n2ncc3c(NCCCN4CCOCC4)ncnc32)cc1 returned Lassa entry inh 22%[46.1 µM] and FMDV inh 41%.
For Cc1ccc(CNC(=O)CCNC(=O)c2ccc(Br)o2)cc1 the results were HCV inh -9%, Cycloheximide cs -3, Lassa entry inh -3%, FMDV inh 1%, Shiga inhibitor -11 and MARV entry inh 7%.
Screening CCC1=NN(C(=O)c2cccc(Br)c2)C(O)(c2ccc(Br)cc2)C1 (stereo unspecified) returned HCV inh 16µM*, Cycloheximide cs 41*, Lassa entry inh 2%, FMDV inh 0%, Shiga inhibitor 70* and MARV entry inh inconclusive.
For CC(=O)c1cccc(OCc2cc(C(=O)N3C[C@H]4CC[C@H]3C4)no2)c1 the results were HCV inh inconclusive, Cycloheximide cs 50*, FMDV inh 17% and Shiga inhibitor 82*.
For CC(C)Cn1c(=O)c(-[n+]2ccccc2)c([O-])c2ccccc21 the results were HCV inh 2%, Cycloheximide cs 9, Lassa entry inh -12%[46.1 µM], FMDV inh -13%, Shiga inhibitor -8 and MARV entry inh 1%[46.1 µM].
c1ccc(OCCSc2nnnn2C2CCCCC2)cc1 was read as HCV inh 6%, Cycloheximide cs 30*, Lassa entry inh 14µM*, FMDV inh -22%, Shiga inhibitor 95* and MARV entry inh -5%.
For CCCc1cc(C(=O)Nc2cccc3ccccc23)n(C)n1 the results were HCV inh -14%, Cycloheximide cs -3, Lassa entry inh inconclusive, FMDV inh -19%, Shiga inhibitor 2 and MARV entry inh -40%[46.1 µM].
`CC(C)=NOc1cc(NC(=O)CCl)cc([N+](=O)[O-])c1` gave HCV inh 25µM*, Cycloheximide cs -4, Lassa entry inh 18µM*, FMDV inh 7.9µM*, Shiga inhibitor -5 and MARV entry inh 23µM*.
Screening Cc1ccc(CNC(=O)c2cccc(OCc3c(C)noc3C)c2)cc1 returned HCV inh -5%, Cycloheximide cs 5, Lassa entry inh -26%, FMDV inh -27%, Shiga inhibitor 5 and MARV entry inh -6%.
`COC(=O)c1sccc1NC(=O)Nc1ccc(C)c(C)c1` gave HCV inh -9%, Cycloheximide cs 41*, FMDV inh -42% and Shiga inhibitor 72*.
CC1CCN(Cc2nc(-c3ccccc3)no2)CC1 was read as HCV inh 24%, Cycloheximide cs 23*, Lassa entry inh 4%, FMDV inh 15%, Shiga inhibitor 25 and MARV entry inh inconclusive.
`COc1ccc(/C=N\NC(=O)c2ccccc2OC)cc1COc1ccccc1C` gave HCV inh inconclusive, Cycloheximide cs 7, Lassa entry inh 6%[46.1 µM], FMDV inh -13%, Shiga inhibitor 3 and MARV entry inh inconclusive.
